The list is not random: actives were taken first. Their share in the collection is about 2.4%.
D2 PAM-1 = potentiates the human D2 dopamine receptor allosterically. P14416. DiscoveRx D2 beta-arrestin cells, luminescence, 90 min; 100% = 57 uM dopamine signal. potentiation, % (no concentration beside the values). 360,000 tested, 0.23% active; in the data active means potentiation above about 50%; inconclusive means mostly about 30% to 49%
Target sequence (P14416 whole entry, looked up): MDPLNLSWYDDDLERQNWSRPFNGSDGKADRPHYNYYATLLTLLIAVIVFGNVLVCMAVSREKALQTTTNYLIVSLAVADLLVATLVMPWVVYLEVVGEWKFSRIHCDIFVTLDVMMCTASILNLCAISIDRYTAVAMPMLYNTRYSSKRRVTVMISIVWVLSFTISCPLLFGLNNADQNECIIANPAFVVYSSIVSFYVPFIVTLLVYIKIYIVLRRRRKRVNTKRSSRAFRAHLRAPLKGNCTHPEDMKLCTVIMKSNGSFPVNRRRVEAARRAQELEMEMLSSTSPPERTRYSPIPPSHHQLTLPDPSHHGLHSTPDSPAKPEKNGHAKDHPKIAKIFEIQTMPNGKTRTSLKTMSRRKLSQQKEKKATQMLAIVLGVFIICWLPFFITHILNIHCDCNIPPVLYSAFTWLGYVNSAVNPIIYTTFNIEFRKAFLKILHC
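PathHunter beta-arrestin assay in DiscoveRx D2 cells. Compounds were added with an EC20 of dopamine (50 nM final) for 90 min at 37 deg C. Luminescence was read 1 h after detection reagent, with 57 uM dopamine as the EC100 control.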
D2 antagonist = D2 dopamine receptor (human) antagonism; P14416; HEK293 TREx D2 cells, calcium flux, dopamine EC80; inhibition, % at 10 µM; 340,000 tested, 2% active; in the data active means inhibition above about 30%; inactive means below that, where a call was filed; further: 0% is about no effect
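Overnight-induced (tetracycline, 30 C) HEK293 T-REx cells carrying force-coupled D2 receive a no-wash calcium dye, then compound, then EC80 dopamine at 180 s; signals are read kinetically throughout.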
D2 ag-1 = human D2 receptor agonism in beta-arrestin assay. P14416. DiscoveRx PathHunter D2 beta-arrestin, luminescence, 90 min; 100% = 57 uM dopamine signal. activation, % (no concentration beside the values). 360,000 tested, 0.084% active; in the data active means activation above about 40%; inconclusive means between about 15% and that limit
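DiscoveRx PathHunter D2 beta-arrestin cells (2,100/well) attached overnight, then compound-stimulated 90 min at 37 C in HBSS/10 mM HEPES/0.1% Tween-20 buffer; beta-galactosidase complementation read by luminescence after 1 h at ambient temperature. Dopamine 57 uM final (EC100) as control.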
D2 PAM-2 = positively modulates the human D2 dopamine receptor allosterically | P14416 | HEK293 T-REx D2, calcium flux, EC20 dopamine potentiation | potentiation, % at 10 µM | 340,000 tested, 0.34% active;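 active means potentiation over 3 SD above the plate norm, cut at about 30% in these data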; further: 0% is about no effect
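Potentiation of an EC20 dopamine calcium response measured kinetically over 180 s, after a preceding 180 s compound-only read flagging agonists. Cells: inducible Hek293 Trex D2 line, 4000/well, cultured overnight at 30 C before dye loading.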
D2 ag-2 = activates the human D2 dopamine receptor; 340,000 tested, 0.53% active; HEK293 T-REx D2 cells, calcium flux agonist mode; P14416; activation, % at 2 µM;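 active means activation over 3 SD above normal in the single-dose calcium agonist read, cut at about 30% in these data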; further: 0% is about no effect
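Agonism scored from kinetic calcium signal (1 read/sec, 180 s) following compound pin transfer, after a 10 s baseline. Cells: HEK293 Trex line expressing inducible D2 receptor coupled to calcium, dye-loaded after overnight culture at 30 C.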
Starred values were filed as active, the others as inactive; ? = inconclusive; · = no result shown.

SMILES	D2 PAM-1	D2 antagonist	D2 ag-1	D2 PAM-2	D2 ag-2
CC1=C(c2ccc(Cl)cc2)S(=O)(=O)NC1=NCc1ccc(C)cc1	·	·	·	-7.0	-1.4
O=C(NC1CCc2ccccc21)c1cc(COc2ccc(F)cc2F)on1 (stereo not given)	-1.5	2.6	-2.9	19.9	1.6
CCNc1ccc(S(=O)(=O)N2CCCCC2)cn1	-3.1	33.1*	4.6	3.5	0.1
CCOC(=O)CCC(=O)c1c(C)oc2ccc(OC)cc12	0.0	-1.0	-2.5	30.4*	-0.5
Cc1cc(NC(=O)c2ccc(Cn3cc([N+](=O)[O-])cn3)o2)no1	-4.8	·	-1.0	·	·
Cn1c(=O)[nH]c(=O)c2c1ncn2CCN1CCOCC1	-17.9	38.1*	-1.2	6.2	0.2
CC(C)N(C(=O)COC(=O)[C@@H]1CC(O)CN1S(=O)(=O)c1ccc(C(C)(C)C)cc1)C(C)C (stereo not given in full)	-6.4	37.8*	-2.4	-6.7	1.8
O=c1[nH]c(CN2CCN(S(=O)(=O)/C=C/c3ccccc3)CC2)nc2ccccc12	4.2	-35.4	0.3	-6.7	0.5
O=C(c1cc(-c2ccc(F)cc2)on1)N1CCCCCC1	-4.5	9.5	-5.8	33.6*	-2.1
COc1ccc(NC(=O)CN2CCN(c3ccc(F)cc3)CC2)cc1Cl	-20.0	5.4	-3.3	-4.5	0.8
Cc1cccc(NC(=O)CSc2nc3ccccc3nc2N2CCOCC2)c1C	·	·	·	-7.0	-1.0
CC1CCN(c2ccc(-c3nc(C(C)C)no3)cc2[N+](=O)[O-])CC1	·	·	·	·	-1.3
O=C(NCCCN1CCCC1=O)c1cc(NS(=O)(=O)c2ccc(F)cc2)cc(NS(=O)(=O)c2ccc(F)cc2)c1	-10.2	-1.2	-1.2	-2.0	0.2
Cc1ccc(C(C)C)c(OCCSc2nc(-c3ccccc3F)nc3cc(=O)[nH]n23)c1	·	·	·	-6.9	3.8
CN(C)c1ccc(N/C=C/C(=O)c2ccco2)cc1	55.3*	-4.1	7.9	-0.2	0.5
Oc1c(C(c2ccc(Cl)cc2)N2CCC3(CC2)OCCO3)sc2nc(-c3ccco3)nn12 (stereo not given)	·	·	·	3.1	-0.5
CC(=O)C(=Nc1ccccc1Cl)NNc1ccc(Cl)cc1	?	0.7	?	33.7*	0.5
CC(=O)c1ccc(NC(=O)C(Cc2ccccc2)NS(=O)(=O)c2ccc3c(c2)CCC(=O)N3)cc1 (stereo not given)	·	·	·	3.4	0.6
Cc1ccc(N(C(=O)c2sc(C)nc2C)C(C(=O)NCc2ccco2)c2ccccc2)cc1 (stereo not given)	-19.9	43.6*	-1.7	9.4	-0.5
CCOc1ccc2nc(N3CCCC(C(=O)Nc4ccccc4CC)C3)sc2c1 (stereo not given)	·	·	·	-5.8	·
CCN(CC)c1ccc2cc(C=O)c(=O)oc2c1	-13.4	-46.5	-2.5	-6.0	65.0*
CC(=O)N1CCN(C(=O)c2cccc(S(=O)(=O)Nc3c(C)n(C)n(-c4ccccc4)c3=O)c2)CC1	-14.0	51.1*	0.9	-5.2	0.1
O=C(Cn1cccc1C(=O)c1ccccc1)NCCCN1CCOCC1	-20.9	4.2	-0.7	-5.9	0.6
COc1ccccc1N1CCN(CCC(=O)Nc2cccc(Cl)c2)CC1	-26.1	96.2*	-1.6	-39.0	36.0*
FC(F)(F)c1cccc(N2CCN(CC3CC=CCC3)CC2)c1 (stereo not given)	-29.8	73.2*	0.8	-24.4	0.6
SMILES	D2 PAM-1	D2 antagonist	D2 ag-1	D2 PAM-2	D2 ag-2
COc1ccc(CNc2ncnc3c2nc2n3CCCC2)cc1	·	·	·	-9.6	·
O=C(Cn1cc([N+](=O)[O-])cn1)NCCc1nc2ccccc2[nH]1	-0.4	-1.4	-6.6	3.7	2.0
CN(C)CCCNCCCNC(=O)c1ccccn1	-3.9	19.0	-0.9	-4.5	-1.4
CN(C(=O)c1cccc(NC(=O)Cc2ccc(NC(=O)C3CCN(C(=O)c4ccccc4)CC3)cc2)c1)C1CCC1	6.5	·	3.9	·	·
Cn1nnc2cc(C(=O)Nc3ccccc3)ccc21	-1.5	13.1	-3.1	11.3	1.2
Cc1ccc(S(=O)(=O)n2ccc3cccnc32)cc1	-8.1	37.3*	-0.8	-2.6	0.6
O=C(NCCc1ccccc1)c1ccc(-c2ccccc2Cl)o1	-97.3	30.2*	0.6	-17.6	-1.2
Cc1ccccc1OCCOCCN1CCCCCC1	-20.3	·	0.1	-26.7	·
O=C(NCc1ccccc1)c1ccc2nnsc2c1	-3.0	33.6*	-3.9	0.1	0.2
O=C(O)CC(c1ccc(Br)cc1)N1Cc2ccccc2C1=O (stereo not given)	1.3	42.3*	-1.7	1.3	0.3
CC(C)n1cnc2c(Nc3ccc(C(=O)O)cc3)nc(Cl)nc21	0.7	-15.8	-1.9	10.2	-0.5
CN(CC1COCCO1)C(=O)c1cc(COc2c(F)cccc2F)on1 (stereo not given)	-10.3	-6.0	-4.2	-10.1	-0.5
Cc1cc(C)n(CCOc2nonc2N)n1	5.5	34.1*	-0.5	-6.5	0.7
CCOC(=O)CSc1nc2sc3c(c2c(=O)[nH]1)CCCC3	-6.8	5.7	1.4	0.3	0.0
Cc1cccn2c(=O)c3cc(C(=O)N4CC(C)CC(C)C4)sc3nc12 (stereo not given)	-3.8	-3.1	-4.5	37.9*	1.9
O=C(O)c1nn2cc(CCO)cnc2c1Cl	-5.3	-6.2	0.7	33.5*	1.0
CCC(c1ccc(O)c(O)c1)C(CC)c1ccc(O)c(O)c1 (stereo not given)	15.8	·	59.1*	·	·
NC1=C(Cl)C(=O)c2ccccc2C1=O	51.2*	·	10.3	·	·
CCCC1(C(=O)OC)NC(c2cccc(F)c2)C2C(=O)N(CC)C(=O)C21 (stereo not given)	-5.3	30.8*	-4.2	-8.3	1.1
NC(=O)c1ccc(N2CCN(c3ccccc3O)CC2)c([N+](=O)[O-])c1	3.5	-17.4	5.8	17.0	-1.2
COc1ccc(N(CC(=O)NCCc2ccc(OC)c(OC)c2)S(=O)(=O)c2c(C)noc2C)cc1	-2.4	-11.7	63.7*	-2.3	1.1
COc1ccc(N2CCN(C(=O)Nc3ccc(S(=O)(=O)N(C)C)cc3)CC2)cc1	-2.0	41.1*	-3.7	1.5	0.5
Cc1[nH]n2c(=O)c3c(nc2c1-c1ccccc1)CCCC3	-39.4	-17.2	-2.6	-17.8	3.1
CCOC(=O)N1CCN(C(=O)C2CCN(S(=O)(=O)c3c(C)cc(C)cc3C)CC2)CC1	1.3	·	0.6	·	·
CC(C)(C)C(=O)NC(=S)NNC(=O)c1ccc(Cl)cc1Cl	-8.8	91.2*	-5.1	-36.6	115.7*
CN(Cc1ccccc1)C(=O)c1ccc(CSc2nc3cccnc3n2Cc2ccccc2F)cc1	·	·	·	3.7	-0.6
